This is one part of a sample in which hits are shown more often than they occur.
TDP1 cell CPT = qHTS for Inhibitors of human tyrosyl-DNA phosphodiesterase 1 (TDP1): qHTS in cells in presence of CPT; chicken DT40 Tdp1-/-;hTDP1 cells + 20 nM CPT, ATP luminescence, 48 h; Potency, µM (titrated, usually from 46.2 µM), for inactives: top-dose activity change, negative = growth inhibition, actives largely listed as inhibitors; 12% of 420,000 active; AID 686979, 2013; also: potency is read from the fitted curve at half-maximal effect; nearly all actives have a fitted effect of over 55% in size
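Chicken DT40 Tdp1-/- cells complemented with human TDP1, 400 cells/well, exposed to compounds plus 20 nM camptothecin for at least 48 h at 37 C; viability read as ATP content by CellTiter-Glo luminescence.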
HT1080 IDH1KD tx = qHTS for induction of synthetic lethality in tumor cells producing 2HG: qHTS for the HT-1080-IDH1KD cell line; Potency, µM (doses to about 46.1 µM), without a hit: top-dose activity, negative = toxicity, usual class: cytotoxic; HT-1080 IDH1 knockdown viability, ATP luminescence, 48 h; 2% of 360,000 active;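 also: potency is read from the fitted curve at half-maximal effect; 0% = DMSO wells and -100% = cell-free medium wells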
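In this qHTS, HT-1080 cells depleted of IDH1 are exposed for 48 h at 37 °C to compound titrations. Toxicity is scored from CellTiter-Glo luminescence, with DMSO as full viability and medium alone as none.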
ALOX12 inh = Primary qHTS assay for inhibitors of human arachidonate 12S-lipoxygenase (ALOX12): Round 2 | Polyunsaturated fatty acid lipoxygenase ALOX12 (Homo sapiens), P18054 | purified 12hLO, xylenol orange hydroperoxide absorbance | Potency, µM (highest dose often 108 µM), for inactives: at the highest dose activity change, negative = inhibition, most hits filed as inhibitors | 1.1% of 580,000 active; also: potency is read from the fitted curve at half-maximal effect
Target sequence (P18054 whole entry, looked up): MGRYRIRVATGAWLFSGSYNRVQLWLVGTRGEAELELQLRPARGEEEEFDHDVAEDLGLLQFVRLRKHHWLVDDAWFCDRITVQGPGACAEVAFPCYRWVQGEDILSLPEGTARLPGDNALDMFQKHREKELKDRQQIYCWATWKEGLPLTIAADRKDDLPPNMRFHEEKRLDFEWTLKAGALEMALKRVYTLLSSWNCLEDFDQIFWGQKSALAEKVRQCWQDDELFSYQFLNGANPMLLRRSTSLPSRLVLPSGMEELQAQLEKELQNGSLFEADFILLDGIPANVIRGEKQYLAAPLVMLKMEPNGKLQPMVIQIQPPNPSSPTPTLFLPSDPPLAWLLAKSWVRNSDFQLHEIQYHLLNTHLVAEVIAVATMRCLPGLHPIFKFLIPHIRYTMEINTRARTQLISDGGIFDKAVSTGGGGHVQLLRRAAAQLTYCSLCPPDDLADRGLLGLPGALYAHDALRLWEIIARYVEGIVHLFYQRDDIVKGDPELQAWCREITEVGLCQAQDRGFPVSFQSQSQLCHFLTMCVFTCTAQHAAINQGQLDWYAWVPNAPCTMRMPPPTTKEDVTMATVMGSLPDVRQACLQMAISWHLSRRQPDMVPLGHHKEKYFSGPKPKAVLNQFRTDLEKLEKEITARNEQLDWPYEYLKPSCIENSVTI
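Purified human 12hLO (150 nM final) in 25 mM Hepes, 0.01% Triton X-100, pH 7.0 was preincubated 15 min at room temperature with compound. Then 40 uM arachidonic acid was added, 30 min. Hydroperoxide was read by Fe-XO absorbance ratio 573/405 nm.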
IL1B secr inh = qHTS for Inhibitors of Inflammasome Signaling: IL-1-beta AlphaLISA Primary Screen | THP-1 LPS/ATP IL-1B secretion, AlphaLISA, 16 h; hits give low values | activity change, % at 57.5 µM | 4.7% of 360,000 active | AID 743279, 2014; in the data active = activity change below about -50%; inconclusive = mostly about -30% to -49%
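THP-1 cells pretreated 1 hr with compounds (up to 57.5 uM final), then stimulated with LPS (250 ng/mL final) plus ATP (1.25 mM final); secreted IL-1B measured by AlphaLISA after 16 hr, decreased signal indicating inhibition.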
HT1080NT lethal = qHTS for induction of synthetic lethality in tumor cells producing 2HG: qHTS for the HT-1080-NT fibrosarcoma cell line. HT-1080-NT fibrosarcoma viability, CellTiter-Glo ATP luminescence, 48 h. Potency, µM (titrated, usually from 46.1 µM), for the others: at the highest dose activity, negative = less viability, usual class: cytotoxic. 1.6% of 360,000 active. AID 686970, 2013;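 also: NT is the 2HG producing partner of a matched IDH1 knockdown line; potency is read from the fitted curve at half-maximal effect; 0% = DMSO-treated cells and -100% = media-only wells without cells; nearly all actives have a fitted effect of over 55% in size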
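Luminescent CellTiter-Glo readout after 48 hours of compound exposure at 37 degrees C defined viability of HT-1080-NT cells. Activity was normalized to DMSO wells and cell-free media wells; concentration-response curves were fitted and assigned curve classes.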
TDP1 cell noCPT = qHTS for Inhibitors of human tyrosyl-DNA phosphodiesterase 1 (TDP1): qHTS in cells in absence of CPT. DT40 Tdp1-/- hTDP1 cells, no CPT, ATP luminescence, 48 h. Potency, µM (highest dose often 46.2 µM), for inactives: top-dose activity change, negative = growth inhibition, usual class: inhibitors. 15% of 420,000 active. AID 686978, 2013; also: potency is read from the fitted curve at half-maximal effect; nearly all actives have a fitted effect of over 55% in size
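Stably hTDP1-transfected Tdp1-null chicken DT40 cells were treated with library compounds minus camptothecin and grown for at least 48 hr at 37 °C, after which cellular ATP was quantified by luminescence.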
Active calls of the source: *; i = inactive; ? = inconclusive; / = no result given; [ ] = dose if it differs, or a comment. Unless noted, calls follow the shape of the dose curve; as a rule, active = well fitted curve in the direction sought with a large enough effect; inconclusive = small, poorly fitted or top-dose-only effect, or another doubt; inactive = no such curve, though single readings can be large; an effect the other way counts as inactive or inconclusive. Unless noted, % is scaled to controls: 0 for no effect and ±100 for the full control effect.

SMILES	TDP1 cell CPT	HT1080 IDH1KD tx	ALOX12 inh	IL1B secr inh	HT1080NT lethal	TDP1 cell noCPT
COc1ccc(NS(=O)(=O)c2ccc(-c3coc(C)n3)cc2)c(OC)c1	23µM*	?	0%	16	?	-29%
COc1ccc(C2CC(c3ccccc3)=NN2C(=O)CN2CCN(Cc3ccccc3)CC2)cc1 (centres undefined)	?	5%	-25%	-66*	10%	26µM*
COCC(=O)c1[nH]c2ccccc2c1C	26µM*	1%	0%	17	-6%	?
CCc1ccc(Nc2nnc(SCn3nnc4ccccc4c3=O)s2)cc1	?	-6%	0%	-4	0%	?
CC(Oc1ccc(Cl)cc1Cl)C(=O)N1CC(=O)Nc2ccccc21 (centres undefined)	/	/	-6%	/	/	/
CCN(CC)CCCNC(=O)c1cc2c(Cl)nc3ccccc3c2s1	18µM*	?	?	?	?	?
Cc1ccc(-c2ccc3nnc(CNC(=O)CSc4ccncc4)n3n2)cc1	/	/	15%	/	/	/
Cc1cc(Cl)ccc1OCCCC(=O)NO	8.2µM*	21µM*	?	-11	21µM*	18µM*
CCc1ccc(-c2cc(C(=O)Nc3nn[nH]n3)c3ccccc3n2)cc1	/	/	1%	/	/	/
COc1ccc(C=O)cc1COc1ccc(F)cc1F	?	6%	-1%	14	-9%	?
COc1ccc(NC(=O)c2cccnc2NCCc2ccccc2)cc1	21µM*	-4%	45µM*	-3	-7%	?
Cc1oc(-c2ccccc2Cl)nc1CS(=O)(=O)CC(=O)NCc1ccc(F)cc1	?	/	?	/	/	18µM*
CCOC(=O)C1=C(N2CCCCC2)c2cc3c(n2C1=O)CCCC3	?	-6%	-5%	0	-2%	9.2µM*
CCN(CC)CCN(C(=O)c1ccc(C(=O)c2ccccc2)cc1)c1nc2c(OC)cccc2s1	?	-13%	i	-66*	-18%	-23%
N#Cc1cccc(CN2CCc3nc(N4CCOCC4)[nH]c(=O)c3CC2)c1	/	/	-2%	/	/	/
CC(C)C1C(=O)N(Cc2cn(Cc3ccco3)nn2)CCS(=O)(=O)N1Cc1ccc(-c2cccc(N(C)C)c2)cc1 (centres undefined)	?	-23%	-37%	-30	-19%	16µM*
Cc1ccc(CN2C(=O)[C@@H]3C[C@@H](O)CN3C3(CN(Cc4ccccc4F)C3)C2=O)o1	/	/	3%[176 µM]	/	/	/
Cc1nn(CCC(=O)Nc2cccc(Cl)c2)c(=O)c(C#N)c1C	/	/	-7%	/	/	/
Cc1cccc(C(=O)Nc2cnc3ccccc3c2)c1C	/	/	-3%	/	/	/
COc1cccc(NC(=O)CN(C)C(=O)c2ccc3[nH]c4c(c3c2)CC(C)CC4)c1 (centres undefined)	?	-20%	0%	?	-7%	?
COc1ccc(CNCCC(c2ccc(OC(C)C)cc2)c2ccccc2OC)cc1 (centres undefined)	13µM*	?	?	-97*	?	12µM*
CCN(Cc1ccccc1)S(=O)(=O)c1ccc(F)c(C(=O)Nc2cc(C(F)(F)F)ccc2Cl)c1	16µM*	/	-22%	/	/	23µM*
O=[N+]([O-])c1cccc(/C=C/c2ccc3cccc(O)c3n2)c1	4.6µM*	?	?	42	?	3.7µM*
COc1ccccc1CC(=O)Nc1ccc2c(N3CCCCC3)ncnc2c1	/	/	40%	/	/	/
C=CCNc1nnc(SC2CC(=O)N(c3ccc(OCCC)cc3)C2=O)s1 (centres undefined)	1.8µM*	?	-8%	9	?	4.1µM*
SMILES	TDP1 cell CPT	HT1080 IDH1KD tx	ALOX12 inh	IL1B secr inh	HT1080NT lethal	TDP1 cell noCPT
Cc1cc(C)nc(N/N=C/c2cc(Br)ccc2O)n1	5.2µM*	?	0%	126	-4%	3.7µM*
O=C(NC(=S)NCCO)c1cn(-c2ccccc2)nc1-c1ccccc1	-22%	17%	40µM*	-4	23%	-19%
CNCC/C=C1/c2ccccc2CSc2ccccc21	?	?	0%	0	16µM*	?
O=C(Nc1cccc2ncccc12)c1cccc(Br)c1	-6%	-1%	6%	10	3%	-17%
CN1C(=O)N(CCc2ccccc2)C(=O)C12CCN(Cc1cccn1-c1ccccn1)CC2	/	/	67%	/	/	/
CC(C(=O)Nc1ccc2[nH]c(=O)[nH]c2c1)N(C)Cc1ccccc1N1CCCCC1 (centres undefined)	/	/	7%	/	/	/
CCOC(=O)C1=CCC(c2ccc(CC)cc2)N(S(=O)(=O)c2ccc(C)cc2)C1 (centres undefined)	23µM*	?	15%	47	-23%	9.2µM*
O=C(CS(=O)(=O)c1ccc(Cl)cc1)N1CCN(c2ccccc2)CC1	0%	4%	1%	-20	0%	-26%
CCCCCSc1nnc2c(n1)OC(c1cccn1C)N(C(C)=O)c1ccccc1-2 (centres undefined)	-16%	0%	-11%	-74*	5%	-15%
C[C@@H]1CN([C@@H](C)CO)C(=O)c2c(c3ccccc3n2C)-c2ccccc2CO[C@H]1CN(C)C(=O)[C@H](Cc1ccccc1)N(C)C	?	-25%	-10%	-11	?	21µM*
O=C(Nc1cccc(S(=O)(=O)N2CCCCC2)c1)c1cnccn1	-13%	-7%	-32%	10	-7%	-29%
CCOC(=O)c1ccc(-c2cccc(-c3cc(=O)oc4cc(OC)cc(OC)c34)c2)cc1	?	8%	/	19	1%	?
COc1ccccc1/C=C(/C#N)C(=O)c1c[nH]c2cccc(C)c12	/	/	-46%	/	/	/
CC1(C(=O)NS(=O)(=O)c2cccc(Cl)c2)CCN1C(=O)c1cccc(F)c1 (centres undefined)	-4%	3%	-1%	36	1%	-14%
O=C(Cn1nnc(-c2cc(C(F)(F)F)cc(C(F)(F)F)c2)n1)NNC(=S)Nc1ccc(Cl)cc1	4%	3%	18µM*	-12	6%	?
Nc1nc(Cl)cc(Sc2ccc3ccccc3c2)n1	15µM*	16µM*	-2%	-5	?	23µM*
CN(Cc1ccccc1)C(=O)CSc1nc2ccccc2n1Cc1ccccc1F	?	/	?	/	/	6.5µM*
CCCCn1cnc2c(SCc3ccccn3)nc(N)nc21	9%	2%	-11%	-75*	2%	-1%
COc1cccc(-c2cc(C(=O)NCC3CCCO3)c3ccccc3n2)c1 (centres undefined)	-19%	7%	-14%	24	6%	18µM*
